From PubChem BioAssay (NCATS)
Results filed as inconclusive are left out. Values without a mark were called inactive. Active and inactive are the calls of the source. Calls follow the shape of the dose curve; as a rule, active = well fitted cell-killing curve with a large enough effect; inconclusive = small, poorly fitted or top-dose-only effect, or effect the other way; inactive = no such curve, though single readings can be large or run the other way.

Key:
[1] = Viability qHTS for spleen associated tyrosine kinase inhibitor (SYKi) naive MV4-11 cells (AID 1963823); also: nearly all actives have a fitted effect of over 40% in size
Method in brief: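 SYK inhibitor-naive MV4-11 cells, 500 per well, exposed to compounds for 72 hr at 37 C, 5% CO2. Viability read as CellTiter-Glo luminescence after 10 min at room temperature.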

[2] = Viability qHTS for spleen associated tyrosine kinase inhibitor (SYKi) drug resistant MV4-11 cells (AID 1963824); also: nearly all actives have a fitted effect of over 35% in size
Method in brief: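 CellTiter-Glo luminescence, read 10 min after reagent addition, reports viability after a 72 hr compound exposure. Cells are an MV4-11 line made resistant to SYK inhibition, seeded at 500 per well onto compound-containing plates.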
Potency is read from the fitted curve at half-maximal effect.

Row | SMILES | Potency [1] | Potency [2] | viability (% of control) [1] | viability, % of control [2]
1 | O=C(/C=C/c1ccc(O)c(O)c1)O[C@H]1[C@@H]2C=CO[C@@H](O[C@@H]3O[C@H](CO)[C@@H](O)[C@H](O)[C@H]3O)[C@@H]2[C@@]2(CO)O[C@@H]12 | inactive | inactive | – | –
2 | COc1cc2c(cc1OC)C(C(C(=O)N(CCc1ccc(OC)c(OC)c1OC)CCc1ccc(OC)c(OC)c1OC)c1ccccc1)=NCC2 (stereo not given) | 15 µM (active) | 21.1 µM (active) | – | –
3 | C=CC(C)(O)CC/C=C(\C)C(=O)OC1CC2(C(=O)O)CCC3(C)C(=CCC4C5(C)CCC(OC6OC(COC7OCC(O)C(O)C7O)C(O)C(OC7OCC(O)C(O)C7O)C6OC6OC(CO)C(O)C(O)C6OC6OCC(O)C(O)C6O)C(C)(C)C5CCC43C)C2CC1(C)C (stereo not given) | – | – | 73.5% [at 9.25 µM] | 68% [at 9.25 µM]
4 | Cc1ccccc1CN1C2=NCCN2C(=O)C2=C1CCN(Cc1ccccc1)C2 | 16.4 µM (active) | 9.2 µM (active) | – | –
5 | C[C@@H]1O[C@@H](O[C@H]2[C@H](O[C@H]3CC[C@@]4(C)C(CC[C@]5(C)C4CC=C4C6CC(C)(C)CC[C@]6(C(=O)O[C@@H]6O[C@H](CO[C@@H]7O[C@H](CO)[C@@H](O[C@@H]8O[C@@H](C)[C@H](O)[C@@H](O)[C@H]8O)[C@H](O)[C@H]7O)[C@@H](O)[C@H](O)[C@H]6O)CC[C@]45C)[C@]3(C)CO)OC[C@H](O)[C@@H]2O)[C@H](O)[C@H](O)[C@H]1O (stereo not given in full) | – | – | 69.6% [at 9.25 µM] | 88.1% [at 9.25 µM]
6 | C/C=C(\C)C(=O)OCC1OC(OC2OC(CO)C(O)C(O)C2O)C(O)C(O)C1O (stereo not given) | inactive | inactive | – | –
7 | O=C(Nc1nc2cc(C(F)(F)F)cc(NC3CC3)n2n1)c1cccnc1 | 3.66 µM (active) | 2.59 µM (active) | – | –
8 | O=C1NC(Cc2ccc(O)cc2)C(=O)N2CCCC12 (stereo not given) | inactive | inactive | – | –
9 | O=C(NCCN1CCC(n2c(=O)[nH]c3ccccc32)CC1)c1cc2cc(F)ccc2[nH]1 | 18.4 µM (active) | 18.4 µM (active) | – | –
10 | CCCCC(=O)N(Cc1ccc(-c2ccccc2-c2nn[nH]n2)cc1)C(C(=O)O)C(C)C (stereo not given) | inactive | inactive | – | –
11 | Cc1nc(Nc2ccc(F)cc2)nc(N2CCc3ccccc3C2C)c1C (stereo not given) | 20.6 µM (active) | 14.6 µM (active) | – | –
12 | CC(C)C(C#N)O[C@@H]1O[C@H](CO[C@@H]2OC[C@](O)(CO)[C@H]2O)[C@@H](O)[C@H](O)[C@H]1O (stereo not given in full) | inactive | inactive | – | –
13 | O=c1nc(-c2ccccn2)sc2ccccc12 | 1.84 µM (active) | 2.59 µM (active) | – | –
14 | COc1ccc(-c2ccc3c(N4CCOCC4)nc(N4CC(C)OC(C)C4)nc3n2)cc1CO (stereo not given) | 0.291 µM (active) | 1.03 µM (active) | – | –
15 | C[C@@H]1[C@H](O)[C@@H]2OC(=O)C3=C2[C@H](CCC3)[C@@]12C[C@@H](c1ccoc1)OC2=O | inactive | inactive | – | –
16 | C=C1C(=O)O[C@@H]2[C@H]1[C@H](O)C[C@]1(C)[C@@H](O)CC=C(C)[C@@H]21 | 9.2 µM (active) | 4.11 µM (active) | – | –
17 | CC1=C(C(=O)OC2OC(COC3OC(CO)C(O)C(O)C3O)C(O)C(O)C2O)C(C)(C)CCC1 (stereo not given) | inactive | inactive | – | –
18 | CCCCN1CCCC[C@H]1C(=O)Nc1c(C)cccc1C | inactive | inactive | – | –
19 | CN(C)CCCCC(=O)Nc1ccc(NC(=S)NC(=O)c2ccc(C(C)(C)C)cc2)cc1 | 1.3 µM (active) | 1.46 µM (active) | – | –
20 | C[C@@H]1CC[C@]2(C(=O)O)CC[C@]3(C)C(=CCC4[C@]5(C)C(CC[C@]43C)C(C)(C)[C@@H](O)[C@H](O)[C@@H]5O)C2[C@]1(C)O (stereo not given in full) | inactive | inactive | – | –
21 | CN1CCN(CCCN2c3ccccc3Sc3ccc(S(=O)(=O)N(C)C)cc32)CC1 | 11.9 µM (active) | 10.6 µM (active) | – | –
22 | CC(C/C=C/C(C)(C)O)C1CCC(C)(O)C(O)C1 (stereo not given) | inactive | inactive | – | –
23 | C=CC(C)(CC/C=C(\C)CC/C=C(\C)CC(O)/C=C(\C)C(=O)O)O[C@@H]1O[C@H](CO)[C@@H](O)[C@H](O)[C@H]1O[C@@H]1O[C@H](CO)[C@@H](O)[C@H](O)[C@H]1O (stereo not given in full) | inactive | inactive | – | –
24 | OC[C@H]1O[C@@H](OCCc2ccccc2)[C@H](O[C@@H]2OC[C@](O)(CO)[C@H]2O)[C@@H](O)[C@@H]1O | inactive | inactive | – | –
25 | C=C1C(=O)OC2/C=C(\CO)CC/C=C(\C=O)CC(OC(=O)CC(C)C)C12 (stereo not given) | 2.27 µM (active) | 2.02 µM (active) | – | –
